# Results filed as inconclusive are left out. Values without a mark were called inactive. The call rests on the fitted dose curve; in most records, active means well fitted inhibition curve with a large enough effect; inconclusive means small, poorly fitted or top-dose-only effect; inactive means no such curve, though single readings can be large or run the other way.
# Target: Retinaldehyde dehydrogenase 3 (Homo sapiens) (UniProt P47895)
# Assay: qHTS for Inhibitors of the Aldehyde Dehydrogenase Family (ALDH1A3) Primary screen (AID 2061315);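 further: plate controls were DMSO vehicle for no effect and reference inhibitor for full effect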
# Details: ALDH inhibition qHTS; series mostly up to 56 µM; activity change, negative = inhibition: at the top concentration
row,SMILES,"activity change, negative = inhibition [%]"
1,COc1ccc(C2c3c(nc(CCCc4ccccc4)[nH]c3=O)Oc3ccc4ccccc4c32)cc1OC (stereo not drawn),0.881
2,Cc1cc2c(s1)c1cnn(Cc3c(F)ccc(Cl)c3F)c(=O)c1n2C,-2.05
3,Cc1cc(C)nc(NC(=S)N2CCN(c3cc(Br)cc(C(F)(F)F)c3)CC2)c1,-7.26
4,CN1CCC(N(Cc2cccs2)c2ccccc2)CC1,26.8
5,Cc1cc2c(s1)c1cnn(Cc3ccccc3Br)c(=O)c1n2C,19.6
6,Cc1nc(-c2ccccc2C(C)C)nc(NCc2ccc(-c3cccnc3)cc2)c1C,1.46
7,CN(Cc1ccco1)c1ncnc2ccc(-c3ccc4c(c3)OCCO4)cc12,-0.777
8,CC(=O)Nc1sc2c(c1-c1cccs1)CCNC2,-11
